DRD3 agonist: activates the human D3 dopamine receptor; P35462; D3R DiscoveRx beta-arrestin cells, luminescence, 90 min; max activation, %; 410,000 tested, 0.58% active; AID 652048; in the data active = max activation above about 30%
Target sequence (P35462 whole entry, looked up): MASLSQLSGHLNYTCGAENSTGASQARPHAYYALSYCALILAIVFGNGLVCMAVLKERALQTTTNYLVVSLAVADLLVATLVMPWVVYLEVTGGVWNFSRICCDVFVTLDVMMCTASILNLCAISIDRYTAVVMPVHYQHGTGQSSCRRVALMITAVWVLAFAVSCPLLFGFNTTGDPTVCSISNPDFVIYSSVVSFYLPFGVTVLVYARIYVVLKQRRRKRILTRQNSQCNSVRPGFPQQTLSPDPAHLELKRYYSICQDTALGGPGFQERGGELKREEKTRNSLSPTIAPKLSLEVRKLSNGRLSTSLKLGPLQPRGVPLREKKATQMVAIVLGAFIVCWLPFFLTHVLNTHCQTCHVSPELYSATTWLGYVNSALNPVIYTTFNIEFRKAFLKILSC
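Cells at 1500/well, incubated overnight, then treated with pinned compounds (dopamine as control) for 90 min at 37 degrees C. DiscoveRx reagent added for 30 - 60 minutes at room temperature; luminescence read.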
DRD3 antagonist: blocks the human D3 dopamine receptor; D3R cells, DiscoveRx beta-arrestin luminescence, antagonist mode; active compounds read low; max response, negative = inhibition, %; AID 652054; 360,000 tested, 2.5% active; in the data active = max response below about -50%; inconclusive = no clear call, values can overlap the other calls
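Cells expressing the human receptor were seeded at 1500 cells/well, incubated overnight at 37 degrees C in 5% CO2, then exposed to library compounds with dopamine controls for 90 minutes at 37 degrees C before luminescent detection.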
D1 PAM: potentiators of human D1 dopamine receptor; 360,000 tested, 0.036% active; P21728; HEK293 TREx D1 cells, calcium flux, dopamine EC20 potentiation; potentiation, % at 10 µM; in the data active = potentiation above about 30%
D1 antag: human D1 dopamine receptor antagonism; HEK293 TREx D1 cells, calcium flux, dopamine EC80; active compounds read low; activity change, negative = inhibition, % at 10 µM; AID 504652; 360,000 tested, 3.2% active; P21728; in the data active = activity change below about -30%
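Kinetic fluorescence of a calcium dye serves as the read-out. D1-expressing Hek293 Trex cells, induced overnight at 30 C, are exposed to compound for 180 s before an EC80 dopamine addition, then read 180 s further.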
D1 agonist: agonists of human D1 dopamine receptor; P21728; HEK293 T-REx D1 cells, calcium flux, agonist mode; activation, % at 2 µM; 360,000 tested, 1% active; in the data active = activation above about 30%
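Inducible HEK293 T-REx D1 cells, force-coupled to calcium signalling, were plated at 4000 cells/well with tetracycline and held overnight at 30 C. After no-wash calcium dye loading, compound-evoked calcium rise over 180 s flagged agonists.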
Hits are given with their value; i = inactive; ? = inconclusive; nt = no result shown. Rows were chosen to be rich in hits. Some 6.1% of all compounds tested hit in one or more screens of this group.

SMILES | DRD3 agonist | DRD3 antagonist | D1 PAM | D1 antag | D1 agonist
Cc1ccccc1-c1nc(Cc2ccccc2)no1 | i | -53 | i | i | i
Cc1ccc(-c2nnc(Nc3ccc4c(c3)OCO4)c3ccccc23)cc1S(N)(=O)=O | i | i | i | i | i
COc1ccc(S(=O)(=O)NC2CC(=O)N(c3ccccc3)C2)cc1C (stereo unspecified) | i | i | i | -54 | i
CCOc1ccc(NC(=O)c2cnn(-c3ccc(C)c(C)c3)c2C2CCN(C(=O)OC(C)(C)C)CC2)cc1 | i | nt | i | i | i
CCc1nc2c(OCCC3CCCCC3)cccn2c1N(C)C(=O)c1ccncc1 | i | i | nt | nt | nt
C=CCN(CC=C)Cc1c(O)ccc2c1oc(=O)c1ccccc12 | i | -62 | nt | nt | nt
CC(C)n1c(CN(C)Cc2ccccc2)nc2c1c(=O)n(C)c(=O)n2C | 50 | i | i | i | i
CCC(C)c1ccc(NC(=O)NCc2cccnc2)cc1 (stereo unspecified) | i | i | i | i | i
S=C(NCc1ccco1)Nc1ccc(Cl)cc1 | i | i | i | -31 | i
CCN(CC)c1cc(C)c2cc(NC(=O)/C=C/c3cc(OC)c(OC)c(OC)c3)ccc2n1 | i | nt | i | i | i
CCOc1ccc(NC(=O)CCc2c(C)nc3c(-c4ccccc4)c(C)nn3c2C)cc1 | i | nt | i | i | i
CC1=NN(C(N)=S)C(=O)C1N=Nc1ccccc1C (stereo unspecified) | i | -89.3 | i | i | i
O=C(/C=C/c1ccccc1)NC(=S)Nc1ccc(CN2CCOCC2)cc1 | i | -57 | i | i | i
COC(=O)c1cc(NC(=O)c2nn(C)c3c2CSc2ccccc2-3)cc(C(=O)OC)c1 | i | nt | i | i | i
CCN(CC)C(=O)Cn1c(=O)n(-c2ccc(OC)cc2OC)c(=O)c2c(C)c(C(=O)N(CC)CC)sc21 | i | nt | i | i | i
Cc1cccc(NC(=O)CCS(=O)(=O)c2ccc3c(c2)n(C)c(=O)c(=O)n3C)c1C | i | nt | i | i | i
COc1ccc(-c2noc(COc3cc(C)ccc3C)n2)cc1OC | i | nt | i | i | 46.6
O=[N+]([O-])c1ccc(OCCCCCN2CCOCC2)cc1 | i | i | i | i | i
CCn1c(C(=O)N2CCCC(C(=O)N3CCN(c4ccccc4)CC3)C2)cc2sccc21 (stereo unspecified) | i | nt | i | i | i
CC(=O)N1CCCc2ccc(NC(=O)c3ccc(C(F)(F)F)cc3)cc21 | i | nt | i | i | i
COC(=O)c1ccccc1S(=O)(=O)N1CCC(C(=O)OCc2ccc([N+](=O)[O-])cc2)CC1 | i | i | i | -40.1 | i
Cc1ccc(NC(=O)CN2C(=O)C3(SCC(=O)N3c3ccc(F)c(F)c3)c3ccccc32)c(C)c1 (stereo unspecified) | i | nt | i | i | i
COc1ccc(NC(=O)CC(=O)Nc2ccc(OC)cc2OC)c(OC)c1 | i | i | i | -89 | i
Cc1cccc(C(=O)Nc2ccc3nc(SCC(=O)N4CCCC4)sc3c2)c1 | i | nt | i | i | i
Cc1cc(F)ccc1S(=O)(=O)NCC(c1ccco1)S(=O)(=O)c1cccs1 (stereo unspecified) | i | nt | i | nt | i
SMILES | DRD3 agonist | DRD3 antagonist | D1 PAM | D1 antag | D1 agonist
Cc1ccc(-c2nc(N3CCN(S(=O)(=O)c4ccc(F)cc4)CC3)c3ccc(Cl)cc3n2)cc1 | nt | nt | i | -41.4 | i
COc1cc(C2C(C#N)=C(C)NC3=C2C(=O)c2ccccc23)cc(OC)c1OC (stereo unspecified) | i | i | i | -53 | i
CN1CCN(c2nc(-c3ccccc3)cc(C(F)(F)F)n2)CC1 | i | -70 | i | i | i
Cc1ccc(Cn2c(SCc3ccc(C(=O)O)cc3)nc3cccnc32)cc1 | i | nt | i | i | i
N/C(=N\OC(=O)CCCN1C(=O)c2ccccc2C1=O)c1ccccn1 | i | i | i | i | i
CCOC(=O)C1=C(Cn2cnc3ccccc32)NC(=O)NC1c1cc(C)ccc1C (stereo unspecified) | 34.1 | i | i | i | i
Cc1cc(C)n(-c2nc3ccccc3nc2Nc2ccc(Cl)cc2Cl)n1 | 58 | nt | i | i | i
COc1cccc(-n2nc(C(=O)O)c3ccccc3c2=O)c1 | i | i | i | i | i
CCCc1nnc(NC(=O)c2nc(S(=O)(=O)Cc3cccc(C)c3)ncc2Cl)s1 | i | -68 | i | i | i
COC(=O)c1cccc(C(=O)Nc2ccc(F)cc2)n1 | i | -62.1 | i | i | i
COc1ccc(C(=O)c2sc3nc(-c4ccccc4)ccc3c2N)cc1OC | i | i | i | i | 57.4
CCC(C)NC(=O)Nc1ccc(Br)cc1 (stereo unspecified) | i | i | i | i | i
Cc1c(C)c2ccc(OCC(=O)N3CC[C@@]4(O)CCCC[C@H]4C3)cc2oc1=O | 33.2 | i | i | i | i
COc1cccc(-c2nn(C)c3sc(C(=O)NCc4ccc(C)cc4)cc23)c1 | i | ? | i | i | i
COc1ccc(CCN2C(=O)CSC2=Nc2ccc(C(C)C)cc2)cc1OC | 43 | i | i | -43 | i
CCc1nc2ccccc2c(C(=O)OCC(=O)Nc2cccc(S(=O)(=O)NC3=NCCCCC3)c2)c1C | 45 | i | i | i | i
O=C(Nc1ccccc1)C1=C(c2ccccc2)S(=O)(=O)CCS1(=O)=O | i | -105 | i | i | i
Cc1ccc(N2CCN(S(=O)(=O)c3ccc(F)c(C(=O)Nc4ccc(Cl)cc4Cl)c3)CC2C)cc1 (stereo unspecified) | i | nt | i | i | i
COc1ccc(C)cc1NC(=O)CSc1ccc(-c2ccco2)nn1 | i | i | 42 | i | i
CC(C)(C)[C@H]1C=C(C(=O)N2CCOCC2)O[C@@H](OCc2ccc(CO)cc2)C1 | i | -52 | i | i | i
COc1ccc(/C=C/C(=O)NC(=S)NCC2CCCO2)cc1 (stereo unspecified) | i | i | i | -48 | i
CCc1cccc(-n2c(=O)c3cccnc3n2CC(=O)NCc2ccccc2Cl)c1 | i | nt | i | i | i
CCc1ccc(NC(=O)NCC2CCN(Cc3cccc(Cl)c3)CC2)cc1 | i | -52 | i | -37 | 36
O=C(CCSc1ccccc1)Nc1ccc(S(=O)(=O)Nc2ncccn2)cc1 | i | i | i | i | i
CCn1cnc2sc(-c3ccccc3)cc2c1=O | i | i | i | i | i
COc1ccc(C(=O)c2c(-c3cccc(C)c3)oc3ccc(N4CCOCC4)cc23)cn1 | 36 | i | i | i | i
COc1cn(CC(=O)Nc2ccc(C)cc2)c(CN2CCCCC2)cc1=O | i | nt | i | -46 | i
COc1ccc(S(=O)(=O)N2CCC(N3CCN(Cc4ccccc4)C(=O)C3=O)CC2)cc1 | i | nt | i | i | i
COc1ccc(-n2c(O)c(/C=N/Nc3nc(C)cc(C)n3)c3ccccc3c2=O)cc1OC | i | ? | i | i | i
O=C(Nc1cccc2c(=O)cc(-c3nn[nH]n3)oc12)c1ccc(OCCCCc2ccccc2)cc1 | i | nt | nt | nt | nt

High-throughput results from PubChem BioAssay.
